# DT40 TDP1 CPT: DT40-hTDP1 cell growth loss with CPT; chicken DT40 Tdp1-/-;hTDP1 cells + 20 nM CPT, ATP luminescence, 48 h; Potency, µM (series often up to 46.2 µM), inactives show top-dose activity change, negative = growth inhibition, usual class: inhibitors; 420,000 compounds, 12% hits; AID 686979; note: potency is the fitted concentration of half-maximal effect; nearly all actives have a fitted effect of over 55% in size
#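 Chicken DT40 Tdp1-/- cells complemented with human TDP1, 400 cells/well, exposed to compounds plus 20 nM camptothecin for at least 48 h at 37 C; viability read as ATP content by CellTiter-Glo luminescence.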
# IL-1B inflam inh: blocks inflammasome-driven IL-1 beta release | THP-1 LPS/ATP IL-1B secretion, AlphaLISA, 16 h; active compounds read low | activity change, % at 57.5 µM | 360,000 compounds, 4.7% hits | AID 743279; in the data active = activity change below about -50%; inconclusive = mostly about -30% to -49%
#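 THP-1 cells pretreated 1 hr with compounds (up to 57.5 uM final), then stimulated with LPS (250 ng/mL final) plus ATP (1.25 mM final); secreted IL-1B measured by AlphaLISA after 16 hr, decreased signal indicating inhibition.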
# HT1080 IDH1KD tx: toxicity to HT-1080 IDH1 knockdown cells (counter line); HT-1080 IDH1 knockdown viability, ATP luminescence, 48 h; 360,000 compounds, 2% hits; Potency, µM (top dose mostly 46.1 µM), for inactives: top-dose activity, negative = toxicity, hits mostly cytotoxic;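 note: potency is the fitted concentration of half-maximal effect; 0% = DMSO wells and -100% = cell-free medium wells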
#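 % activity derives from luminescence (CellTiter-Glo), normalised to DMSO and no-cell wells. HT-1080-IDH1KD cells, 750/well, had 48 h compound exposure at 37 °C.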
# HT1080-NT tox: kills 2HG-producing HT-1080-NT fibrosarcoma cells; HT-1080-NT fibrosarcoma viability, CellTiter-Glo ATP luminescence, 48 h; Potency, µM (top dose mostly 46.1 µM), for the others: at the highest dose activity, negative = less viability, actives largely listed as cytotoxic; 360,000 compounds, 1.6% hits;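 note: NT is the 2HG producing partner of a matched IDH1 knockdown line; potency is the fitted concentration of half-maximal effect; 0% = DMSO-treated cells and -100% = media-only wells without cells; nearly all actives have a fitted effect of over 55% in size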
#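 Viability by CellTiter-Glo luminescence after 48 h compound exposure at 37C of HT-1080-NT cells (750/well, RPMI, 5% FBS). % activity scaled between DMSO wells and medium-only wells, then curve-fitted and categorized by curve class.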
# ALOX12 inh: ALOX12 (human) lipoxygenase inhibition. P18054. purified 12hLO, xylenol orange hydroperoxide absorbance. Potency, µM (titrated, usually from 108 µM), for the others: at the highest dose activity change, negative = inhibition, most hits filed as inhibitors. 580,000 compounds, 1.1% hits. AID 1671190; note: potency is the fitted concentration of half-maximal effect
# Target sequence (P18054 whole entry, looked up): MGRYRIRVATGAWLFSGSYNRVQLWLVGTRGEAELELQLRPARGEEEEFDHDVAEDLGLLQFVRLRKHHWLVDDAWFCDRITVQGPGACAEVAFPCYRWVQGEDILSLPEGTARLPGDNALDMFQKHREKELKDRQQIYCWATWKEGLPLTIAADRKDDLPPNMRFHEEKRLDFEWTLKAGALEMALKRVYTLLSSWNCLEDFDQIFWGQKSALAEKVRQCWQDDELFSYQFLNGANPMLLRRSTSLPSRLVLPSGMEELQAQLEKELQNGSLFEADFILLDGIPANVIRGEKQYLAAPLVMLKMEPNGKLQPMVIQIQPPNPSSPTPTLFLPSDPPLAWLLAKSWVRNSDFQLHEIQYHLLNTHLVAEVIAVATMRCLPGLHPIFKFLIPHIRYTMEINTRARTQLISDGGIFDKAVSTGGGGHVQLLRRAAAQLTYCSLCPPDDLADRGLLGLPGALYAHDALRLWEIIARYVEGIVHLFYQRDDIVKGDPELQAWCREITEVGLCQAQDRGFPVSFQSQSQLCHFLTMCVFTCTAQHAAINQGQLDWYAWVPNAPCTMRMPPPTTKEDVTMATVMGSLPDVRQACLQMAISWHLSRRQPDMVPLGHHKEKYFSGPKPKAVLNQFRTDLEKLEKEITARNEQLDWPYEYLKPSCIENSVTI
#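 Purified human 12hLO at 150 nM in 25 mM Hepes, 0.01% Triton X-100, pH 7.0, preincubated 15 min at room temperature with compound. Reaction started with 40 uM arachidonic acid, 30 min at room temperature. Hydroperoxide measured by Fe-xylenol orange, 573/405 nm absorbance ratio.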
# DT40 TDP1 no CPT: qHTS for Inhibitors of human tyrosyl-DNA phosphodiesterase 1 (TDP1): qHTS in cells in absence of CPT; Potency, µM (series often up to 46.2 µM), without a hit: at the highest dose activity change, negative = growth inhibition, most hits filed as inhibitors; DT40 Tdp1-/- hTDP1 cells, no CPT, ATP luminescence, 48 h; 420,000 compounds, 15% hits; note: potency is the fitted concentration of half-maximal effect; nearly all actives have a fitted effect of over 55% in size
#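 Stably hTDP1-transfected Tdp1-null chicken DT40 cells were treated with library compounds minus camptothecin and grown for at least 48 hr at 37 °C, after which cellular ATP was quantified by luminescence.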
# * = called active by the depositor; ? = inconclusive; / = no result given; [ ] = remark or other dose. Only a selection was taken, and hits are over-represented in it overall. Unless noted, calls come from the whole dose curve; as a rule, active = well fitted curve in the direction sought with a large enough effect; inconclusive = small, poorly fitted or top-dose-only effect, or another doubt; inactive = no such curve, though single readings can be large; an effect the other way counts as inactive or inconclusive. Unless noted, % is set by controls: 0 for no effect and ±100 for the full control effect.
SMILES,DT40 TDP1 CPT,IL-1B inflam inh,HT1080 IDH1KD tx,HT1080-NT tox,ALOX12 inh,DT40 TDP1 no CPT
CCS(=O)(=O)N1CCC(Nc2cccnc2)C1 (stereo not given),/,/,/,/,23.1%,/
O[C@H]1CC[C@@H](Cc2cc(-c3ccccc3)on2)O[C@@H]1CNC1CCCCC1,/,/,/,/,8.9%[176 µM],/
COC(=O)Nc1ccc(C(=O)NCc2ccccc2)cc1,/,/,/,/,11.0%,/
Nc1ccn(CCCN2CCN(Cc3cccc4ccccc34)CC2)c(=O)n1,-4.9%,16.0,2.9%,3.4%,3.4%,?
O=C(CC[C@H]1NC(=O)c2ccccc2NC1=O)NCCCc1nc2ccccc2[nH]1,/,/,/,/,24.4%,/
CC(=O)Nc1ccc(NC(=O)c2oc3c(c2C)-c2nn(Cc4ccccc4Cl)cc2CC3)cc1,8.2µM*,/,/,/,?,18.4µM*
COc1ccc(NC(=O)c2cc(C3CCCCN3S(=O)(=O)c3c(C)noc3C)on2)c(C)c1 (stereo not given),?,0.2,3.9%,2.0%,-1.3%,?
O=C1NC2(CN(Cc3ccccc3C(F)(F)F)C2)Oc2ccccc21,/,/,/,/,55.2%,/
COc1ccc(S(=O)(=O)N/N=c2\oc3c(OC)cccc3cc2S(=O)(=O)c2ccc(C)cc2)cc1OC,-25.1%,-54.3*,-12.8%,-19.9%,9.2%,-16.0%
COc1cc2ccccc2cc1C(=O)Nc1cc(C)ccn1,?,-56.8*,-17.1%,-14.4%,14.8%,?
COc1ccc(CCNC(=O)Cn2c(-c3nonc3N)nc3ccccc32)cc1OC,-27.6%,-20.4,1.4%,-0.1%,-16.3%,?
CSc1ccc(Cn2c(C)c(C(=O)NCc3cccc(C)c3)sc2=O)cc1,23.1µM*,-65.2*,?,-9.5%,0.8%,?
CCCCn1c(=O)[nH]c(=O)c2c1nc(CNc1cccc(F)c1)n2CCC(C)C,/,/,/,/,-29.0%,/
CCC[C@H]1[C@@H](NC(=O)Nc2ccc(C)cc2)CC[C@@]23CCCN2C(=O)CCC[C@@H]13,/,/,/,/,-5.5%,/
Cc1ccc(C)c(N2CCN(C(C(=O)NC3CCCC3)C(C)C)CC2)c1 (stereo not given),18.4µM*,-15.1,2.6%,-2.7%,-9.6%,20.6µM*
CCOc1ccc(NC(=O)CN(C)C(=O)c2cc(C)nc3ccccc23)cc1OCC,-19.8%,16.7,0.3%,-2.2%,-1.7%,?
COc1cccc(CN2CCc3c(cc(C(=O)Nc4cccc(C)c4C)n3C)C2)c1,/,/,/,/,-7.0%,/
CCOc1cccc2sc(N(CCN(C)C)C(=O)CCS(=O)(=O)c3ccccc3)nc12,?,-18.7,12.7%,4.9%,371.6%,-4.2%
Cc1nn(-c2ccccc2)c(OC(=O)C(C)C)c1Sc1ccc(Cl)cc1,?,/,/,/,?,10.3µM*
CCOc1ccccc1C(=O)NCC(=O)N1CCN(Cc2ccc3c(c2)OCO3)CC1,29.1µM*,-79.9*,?,?,/,?
CCCOc1ccc(C2NC(=S)NC(c3ccccc3)=C2C(=O)Nc2ccc(C)cc2)cc1OC (stereo not given),?,-19.5,-2.3%,1.7%,31.6µM*,?
CCOC(=O)[C@H]1[C@H]2COc3ccc(Cl)cc3[C@@H]2N2C(=O)c3ccccc3NC(=O)[C@@]12C,?,-15.2,3.6%,4.0%,-6.3%,?
COc1cccc(Nc2c3c(nc4c(-c5ccccc5)c(C)nn24)CCC3)c1,5.8%,1.1,-4.6%,13.8%,-7.1%,13µM*
Cc1cc(-n2c(C)cc(C(=O)CSc3nnnn3-c3ccc(Cl)cc3)c2C)no1,?,-1.1,6.9%,-25.5%,-16.5%,7.31µM*
O=C1OCC(CO)(CO)N=C1NNc1ccccc1Cl,-13.1%,34.2,-9.7%,10µM*,?,-8.1%
O=C1c2ccccc2C(=O)C1c1ccncc1,?,-21.4,-1.8%,-4.9%,?,23.1µM*
O=C(C[C@@H]1C/C=C\C[C@@H](NC(=O)OCC2c3ccccc3-c3ccccc32)C(=O)OC[C@@H](Cc2ccccc2)NC1=O)NCCO,7.31µM*,34.0,-2.4%,-1.5%,?,9.2µM*
COc1ccc(/C=C/c2nc(C#N)c(N3CCC(C)CC3)o2)cc1OC,16.4µM*,/,/,/,-24.1%,23.1µM*
CN(C)C(=O)CN1CCN(c2nc(-c3ccccc3)nc3ccccc23)CC1,/,/,/,/,6.5%,/

# Source: PubChem BioAssay
